Assay outcomes: PubChem, National Center for Advancing Translational Sciences (NCATS)
Many of the other results were omitted from the sample, so hits are more common in it than they were.
Pf Dd2 inh – qHTS Primary assay for Inhibitors of Plasmodium falciparum Dd2 growth in vitro; P. falciparum Dd2 growth, SYBR Green, 72 h; Potency, µM (highest dose often 28.9 µM), for inactives: at the highest dose activity, negative = inhibition, most hits filed as inhibitors; AID 1347417, 2020; 120,000 compounds, 4.3% hits; active means well fitted inhibition curve with a large enough effect;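 further: plate controls were DMSO vehicle for no effect and reference drug for full effect; nearly all actives have a fitted effect of over 65% in size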
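Readout: SYBR Green fluorescence, 485 nm excitation, 535 nm emission, after ~16 h lysis at 37C. Before that, Dd2-infected red cells (2.5% hematocrit) grew 72 h with compound, 29 uM top final concentration.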
The depositor's hits bear a star; i = inactive; ! = not confirmed by another sample; [ ] = another dose, or the depositor's remark. Potency means the concentration at half of the fitted maximal effect.

SMILES	Pf Dd2 inh
COc1ccc(C2CC(=O)c3c([nH]c(C(=O)OCc4ccccc4)c3C)C2)cc1OC (centres undefined)	-16%
COc1ccccc1N1CCN(c2ncncc2-c2nc(-c3ccccc3)no2)CC1	-2%
Fc1ccccc1Nc1c2c(nc3ccccc13)CCC2	-22%
CN1CCCn2nc(C(=O)N(C)Cc3cc(-c4cccs4)n[nH]3)cc2C1	-4%
COc1cc2c(cc1OC)CN(C(=O)C[C@@H]1CCNC[C@@H]1Cc1cc(CN3CCCCC3)on1)CC2	-16%
COc1ccc(C(=O)N2CCC3(CC2)NCCc2c3[nH]c3ccccc23)cc1	-18%
CCN(CC)CCCNC(=O)c1ccc2c(Cl)c3c(nc2c1)CCCC3	11µM*
Cc1ccc(Cl)cc1NC(=O)C1CCN(c2nnc(C)c3c(C)n(-c4ccccc4)nc23)CC1	i
CN(C)c1nc2c(c(=O)[nH]1)CCN(C(=O)CCc1ccccc1)CC2	24%[5.79 µM]
COCCCNC(=O)C1c2ccccc2C(=O)N(CC(C)C)C12CCCCC2 (centres undefined)	-8%
Cc1nn2c(c1-c1ccccc1C(C)C)N(Cc1ccc(C(=O)O)cc1)CCC2	-10%[44.1 µM]
CC(=O)Nc1ccc(NC(=O)Cn2cccc2-c2nc(-c3ccccc3)no2)cc1	24%
CN(C(=O)CSc1nc2ccc(NC(=O)c3ccccc3F)cc2s1)c1ccccc1	-24%
O=C(NCCc1ccc(Cl)cc1)c1nc(-c2ccc(Cl)cc2Cl)c2ccccn12	-19%
COc1cccc(CN2CCc3nc(N4CCN(c5ncccn5)CC4)ncc3C2)c1	11µM*
Cn1cc([C@@H](NC(=O)CCC2=NNC(=O)CC2)C2CC(O)C2)cn1 (some centres undefined)	0%
CCCC(=O)N1C2CCCC1CC(=O)C2	0%[44.1 µM]
COc1ccc(S(=O)(=O)N2CCOC[C@H](Oc3ccccc3)C2)cc1	-12%[44.1 µM]
Cc1ccc(-n2nc3c(N4CCC(C(=O)NCCc5ccccc5C)CC4)nnc(C)c3c2C)cc1	8.9µM*
COc1ccc(CNC(=O)C(=O)Nc2cc(Cl)ccc2OC)cc1	i
O=C(NCCc1ccccn1)c1ccc(-c2nnc3ccc(NC(=O)C4CCC4)cn23)cc1	0.56µM*
O=C(C1CCN(C(=O)N2CC3CC(C2)[C@H]2CCCC(=O)N2C3)CC1)N1CCOCC1 (some centres undefined)	-10%
CC(c1cccs1)N(C)C(=O)c1ccc(C(F)(F)F)cc1 (centres undefined)	-20%[44.1 µM]
N#Cc1ccc(CN2CCn3c(nnc3C3CCCNC3)C2)cc1 (centres undefined)	-8%
O=c1ccc(-c2cc(-c3cccc4cn[nH]c34)cn3cncc23)c[nH]1	i
SMILES	Pf Dd2 inh
Cc1ccccc1NC(=O)N(C)CC1CCOCC1	-6%
c1ccc(CN2C[C@H]3CCNC[C@H]32)cc1	i
Cc1ccc(C(=O)Nc2nc3ccc(S(=O)(=O)N4CCCC4)cc3s2)cc1	5%
C=CCOC(=O)C1=C(C)N=C2SC=C(CC(=O)N3CCCC3)N2C1c1ccccc1Cl (centres undefined)	-24%
c1ccc(C2CCN(c3ccc4nnc(-c5ccccn5)n4n3)CC2)cc1	i
Cc1c(Cl)cccc1NC(=O)Cn1cc2c(n1)CCCC2	2%
CN1CCCC2(CCN(C(=O)Cc3c[nH]c(=O)n(C)c3=O)C2)C1=O (centres undefined)	-6%
O=c1[nH]c(C2CCCN(Cc3ccc(-c4ccccc4)cc3)C2)nc2ccc(F)cc12 (centres undefined)	8.9µM*!
Cc1cnc(CC2CCN(Cc3ccc(F)cc3F)C2)n1CC1CC1 (centres undefined)	-5%
CCNC(=O)NC[C@H]1O[C@H](Cc2cc(-c3ccccc3)on2)CC[C@@H]1O	1%[44.1 µM]
Cc1ccccc1-c1cccc(C(=O)N(C)Cc2ncc[nH]2)c1	-8%
CN1C(=O)C(CC(=O)N2CCCCC2)=C2CCCCC21 (centres undefined)	i
COc1ccccc1N1CCN(C(=O)c2cnn(C(C)(C)C)c2C2CCN(C(=O)OC(C)(C)C)CC2)CC1	6.3µM*
COC1CCC12CCN(Cc1ccc(C)o1)CC2 (centres undefined)	i
COc1ccc(C(=O)N[C@@H]2CCC[C@@H]2C(=O)NCc2cc(OC)ccc2OC)cc1	-5%
O=C(c1ccc2c(c1)N(Cc1ccccc1F)C(=O)c1ccccc1S2=O)N1CCOCC1 (centres undefined)	-20%
O=[S+]([O-])(Nc1nncs1)c1ccc2c(c1)OCCN(Cc1ccsc1)C2	-4%[44.1 µM]
Cc1cncc(C(=O)N2C[C@H]3OC(=O)N(CCc4cccc(Cl)c4)[C@H]3C2)c1	-9%
O=C(Cc1ccccc1F)N1CCC(Oc2ncccc2C(=O)N2CCCCC2)C1 (centres undefined)	-12%
COc1ccc(C(=O)N2CCn3c(nn(-c4ccc([N+](=O)[O-])cc4)c3=O)C2)cc1	-4%
Cc1ccc(C)c(N2CCN(C(=O)c3noc4c3CCCCC4)CC2)c1	i
COc1ccc(CC(=O)N2CNC(=O)C23CCN(C(=O)C2CCN(C)CC2)CC3)cc1	18%
COc1ccc(C(=O)Nc2ccc(C(O)[C@H]3COCC(=O)N3CC(C)C)cc2)cc1 (some centres undefined)	i
COCCN(C)C[C@@H]1CN(C(=O)c2ccc3c(c2)CCC3)C[C@@H]1CO	-15%
O=C(C[C@@H]1C[C@H]2O[C@H](CNC3CCCC3)[C@@H](O)[C@H]2O1)N1CCOCC1	16%[44.1 µM]
SMILES	Pf Dd2 inh
CCOC(=O)c1ccc(Nc2nc(C(=O)OCC)nc3ccccc23)cc1	i
COc1ccc(C2CC(=O)c3c([nH]c(C(=O)OC4CCCCCC4)c3C)C2)cc1OC (centres undefined)	10µM*
COc1cc2c(cc1OC)C(CNC(=O)c1cccc(F)c1)N(C(=O)Nc1ccc(C)cc1)CC2 (centres undefined)	i
Cc1cc(C)cc(-c2ccc(C=O)cc2)c1	-11%[44.1 µM]
COCCN1Cc2nc(Nc3ccc(C(F)(F)F)cc3)ccc2OCC1=O	13µM*
O=C(NCc1cccnc1)c1nc(-c2ccc(F)cc2)c2ccccn12	-20%
COc1ccc(OC)c(CCNC(=O)c2ccc3c(c2)N(Cc2ccccc2)CCS3)c1	-21%
Cc1ccsc1C(=O)N1CCC(O)(c2ccccc2)[C@H](N(C)C)C1 (some centres undefined)	i[5.79 µM]
COc1cccc(CNC(=O)c2ccc3oc(=O)n(Cc4ccccc4)c3c2)c1	9%
CCNC(=O)Cc1ccc(N(Cc2ccc(F)cc2)C(=O)c2ccco2)cc1	i
CNC(=O)c1ccc(CN2CCCC(CCc3ccccc3C(F)(F)F)C2)o1 (centres undefined)	7.9µM*
Cc1ccc(CN2CC[C@@H]3[C@H]2C(=O)NC[C@H](CCC(=O)Nc2ccccc2)N3C)cc1	11µM*
Cc1c(C(=O)OC2CCCCC2)[nH]c2c1C(=O)CC(c1ccccc1)C2 (centres undefined)	-16%
COc1cccc(CC2(CO)CCCN(c3ccc(-c4nccn4C)nn3)C2)c1 (centres undefined)	8.9µM*
CCOc1ccc(CN(C)C2CCOc3ccccc32)cc1 (centres undefined)	-10%[44.1 µM]
O=C(c1ccccc1)N1CCC(n2cc(-c3nc(-c4ccccc4)no3)nn2)C1 (centres undefined)	0%
NC(=O)C1(C(=O)N2CCc3ncnc(N4CC=CC4)c3CC2)CC1	0%
CC1=C[C@@H](CNC(=O)c2ccccn2)[C@H](C(C)C)C[C@H]1CC(=O)N1CCN(C)CC1	11µM*
